In ChEMBL document CHEMBL1961873, “Compounds: GSK PKIS; Assays: Nanosyn kinase panel” (2012):

Experiments:
[1] = target: Tyrosine-protein kinase Fyn (Homo sapiens) (UniProt P06241); conditions: at 1 µM
[2] = target: Tyrosine-protein kinase HCK (Homo sapiens) (UniProt P08631); conditions: at 0.1 µM
[3] = target: Tyrosine-protein kinase HCK (Homo sapiens) (UniProt P08631); conditions: at 1 µM
[4] = target: Insulin-like growth factor 1 receptor (Homo sapiens) (UniProt P08069); conditions: at 0.1 µM
[5] = target: Insulin-like growth factor 1 receptor (Homo sapiens) (UniProt P08069); conditions: at 1 µM
[6] = target: Insulin receptor (Homo sapiens) (UniProt P06213); conditions: at 0.1 µM
[7] = target: Insulin receptor (Homo sapiens) (UniProt P06213); conditions: at 1 µM
[8] = target: Insulin receptor-related protein (Homo sapiens) (UniProt P14616); conditions: at 0.1 µM
Sequence of Insulin receptor-related protein (Homo sapiens) (P14616 27-742 limits assumed): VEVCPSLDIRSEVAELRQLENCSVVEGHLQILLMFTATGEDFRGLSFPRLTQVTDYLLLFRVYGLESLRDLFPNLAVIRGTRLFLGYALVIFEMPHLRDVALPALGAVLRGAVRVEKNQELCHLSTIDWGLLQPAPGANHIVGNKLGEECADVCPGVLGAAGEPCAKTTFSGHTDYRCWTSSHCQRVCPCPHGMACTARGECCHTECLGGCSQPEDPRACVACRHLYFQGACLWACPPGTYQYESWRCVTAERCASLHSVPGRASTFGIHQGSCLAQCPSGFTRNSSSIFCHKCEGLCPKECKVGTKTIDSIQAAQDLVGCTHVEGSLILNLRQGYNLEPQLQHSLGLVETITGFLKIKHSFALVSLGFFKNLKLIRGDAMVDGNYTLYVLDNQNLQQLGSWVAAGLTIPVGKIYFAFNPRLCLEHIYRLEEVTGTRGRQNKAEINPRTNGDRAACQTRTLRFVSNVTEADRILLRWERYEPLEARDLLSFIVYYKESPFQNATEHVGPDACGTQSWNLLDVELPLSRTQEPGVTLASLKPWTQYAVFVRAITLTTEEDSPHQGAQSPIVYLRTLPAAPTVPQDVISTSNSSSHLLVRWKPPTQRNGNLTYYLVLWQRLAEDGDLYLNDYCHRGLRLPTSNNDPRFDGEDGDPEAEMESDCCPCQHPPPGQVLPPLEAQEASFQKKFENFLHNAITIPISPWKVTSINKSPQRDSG
Sequence of Insulin receptor-related protein (Homo sapiens) (P14616 747-1297 limits assumed): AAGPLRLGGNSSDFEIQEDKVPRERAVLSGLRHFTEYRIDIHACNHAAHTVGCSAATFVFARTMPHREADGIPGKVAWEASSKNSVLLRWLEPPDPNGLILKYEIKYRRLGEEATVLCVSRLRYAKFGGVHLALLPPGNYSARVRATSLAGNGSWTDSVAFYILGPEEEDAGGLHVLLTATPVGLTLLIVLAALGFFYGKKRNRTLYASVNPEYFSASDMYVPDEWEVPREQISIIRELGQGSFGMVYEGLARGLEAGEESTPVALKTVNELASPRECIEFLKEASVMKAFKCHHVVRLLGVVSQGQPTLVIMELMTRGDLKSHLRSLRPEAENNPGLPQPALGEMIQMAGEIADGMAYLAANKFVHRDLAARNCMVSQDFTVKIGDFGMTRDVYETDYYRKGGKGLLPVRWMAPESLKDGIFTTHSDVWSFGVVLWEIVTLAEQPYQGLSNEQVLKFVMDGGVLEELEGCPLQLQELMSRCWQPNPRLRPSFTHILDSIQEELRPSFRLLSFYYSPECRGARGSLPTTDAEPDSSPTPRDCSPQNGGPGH

[9] = target: Insulin receptor-related protein (Homo sapiens) (UniProt P14616); conditions: at 1 µM
[10] = target: T1, Tyrosine-protein kinase ITK/TSK (Homo sapiens) (UniProt Q08881); conditions: at 0.1 µM
T1 sequence (whole entry): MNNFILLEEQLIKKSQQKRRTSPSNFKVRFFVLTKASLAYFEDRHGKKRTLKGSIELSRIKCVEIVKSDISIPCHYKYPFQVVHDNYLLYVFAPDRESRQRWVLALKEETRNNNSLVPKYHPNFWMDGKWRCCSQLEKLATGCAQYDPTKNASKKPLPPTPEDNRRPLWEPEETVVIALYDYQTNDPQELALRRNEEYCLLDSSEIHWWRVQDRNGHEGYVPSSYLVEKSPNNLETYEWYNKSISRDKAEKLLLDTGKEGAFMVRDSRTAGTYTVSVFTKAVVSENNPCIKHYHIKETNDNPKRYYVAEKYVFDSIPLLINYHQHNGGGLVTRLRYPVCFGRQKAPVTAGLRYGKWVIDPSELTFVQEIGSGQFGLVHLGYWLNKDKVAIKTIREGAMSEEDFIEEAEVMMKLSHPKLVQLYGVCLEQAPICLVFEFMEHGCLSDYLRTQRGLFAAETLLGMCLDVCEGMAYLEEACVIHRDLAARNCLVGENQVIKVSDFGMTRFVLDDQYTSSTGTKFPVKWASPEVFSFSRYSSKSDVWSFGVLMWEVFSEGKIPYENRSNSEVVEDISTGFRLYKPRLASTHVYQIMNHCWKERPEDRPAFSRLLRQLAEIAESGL

[11] = target: T1, Tyrosine-protein kinase ITK/TSK (Homo sapiens); conditions: at 1 µM
[12] = target: Tyrosine-protein kinase JAK1 (Homo sapiens) (UniProt P23458); conditions: at 0.1 µM
[13] = target: Tyrosine-protein kinase JAK1 (Homo sapiens) (UniProt P23458); conditions: at 1 µM
[14] = target: Tyrosine-protein kinase JAK2 (Homo sapiens) (UniProt O60674); conditions: at 0.1 µM
Sequence of Tyrosine-protein kinase JAK2 (Homo sapiens) (O60674 whole entry): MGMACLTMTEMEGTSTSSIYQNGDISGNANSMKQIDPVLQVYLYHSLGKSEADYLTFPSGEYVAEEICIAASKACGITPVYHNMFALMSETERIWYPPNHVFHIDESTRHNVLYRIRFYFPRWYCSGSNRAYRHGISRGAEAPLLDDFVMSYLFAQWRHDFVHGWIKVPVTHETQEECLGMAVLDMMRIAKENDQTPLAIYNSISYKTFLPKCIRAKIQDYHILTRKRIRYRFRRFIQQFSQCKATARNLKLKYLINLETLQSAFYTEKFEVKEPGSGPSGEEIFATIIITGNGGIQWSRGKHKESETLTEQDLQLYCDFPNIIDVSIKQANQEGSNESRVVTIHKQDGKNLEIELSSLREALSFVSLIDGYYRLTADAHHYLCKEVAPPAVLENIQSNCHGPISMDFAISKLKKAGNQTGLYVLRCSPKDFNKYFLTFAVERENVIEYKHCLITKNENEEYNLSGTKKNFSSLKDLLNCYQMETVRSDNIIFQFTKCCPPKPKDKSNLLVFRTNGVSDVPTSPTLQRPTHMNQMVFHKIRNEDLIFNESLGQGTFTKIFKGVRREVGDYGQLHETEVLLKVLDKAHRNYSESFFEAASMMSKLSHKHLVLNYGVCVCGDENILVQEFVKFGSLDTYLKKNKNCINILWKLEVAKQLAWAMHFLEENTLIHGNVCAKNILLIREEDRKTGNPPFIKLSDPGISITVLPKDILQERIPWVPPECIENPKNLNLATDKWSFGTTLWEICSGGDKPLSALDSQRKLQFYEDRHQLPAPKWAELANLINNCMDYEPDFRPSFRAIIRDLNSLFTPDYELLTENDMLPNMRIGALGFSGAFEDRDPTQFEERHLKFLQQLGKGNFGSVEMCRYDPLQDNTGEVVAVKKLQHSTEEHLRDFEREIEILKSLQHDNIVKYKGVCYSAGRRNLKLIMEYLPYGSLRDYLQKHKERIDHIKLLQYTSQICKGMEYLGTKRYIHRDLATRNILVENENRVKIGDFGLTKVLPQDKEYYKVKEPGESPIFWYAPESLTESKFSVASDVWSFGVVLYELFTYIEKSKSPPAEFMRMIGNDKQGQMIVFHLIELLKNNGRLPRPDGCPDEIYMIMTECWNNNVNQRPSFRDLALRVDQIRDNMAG

[15] = target: Tyrosine-protein kinase JAK2 (Homo sapiens) (UniProt O60674); conditions: at 1 µM
[16] = target: T2, Tyrosine-protein kinase JAK3 (Homo sapiens) (UniProt P52333); conditions: at 0.1 µM
T2 sequence (whole entry): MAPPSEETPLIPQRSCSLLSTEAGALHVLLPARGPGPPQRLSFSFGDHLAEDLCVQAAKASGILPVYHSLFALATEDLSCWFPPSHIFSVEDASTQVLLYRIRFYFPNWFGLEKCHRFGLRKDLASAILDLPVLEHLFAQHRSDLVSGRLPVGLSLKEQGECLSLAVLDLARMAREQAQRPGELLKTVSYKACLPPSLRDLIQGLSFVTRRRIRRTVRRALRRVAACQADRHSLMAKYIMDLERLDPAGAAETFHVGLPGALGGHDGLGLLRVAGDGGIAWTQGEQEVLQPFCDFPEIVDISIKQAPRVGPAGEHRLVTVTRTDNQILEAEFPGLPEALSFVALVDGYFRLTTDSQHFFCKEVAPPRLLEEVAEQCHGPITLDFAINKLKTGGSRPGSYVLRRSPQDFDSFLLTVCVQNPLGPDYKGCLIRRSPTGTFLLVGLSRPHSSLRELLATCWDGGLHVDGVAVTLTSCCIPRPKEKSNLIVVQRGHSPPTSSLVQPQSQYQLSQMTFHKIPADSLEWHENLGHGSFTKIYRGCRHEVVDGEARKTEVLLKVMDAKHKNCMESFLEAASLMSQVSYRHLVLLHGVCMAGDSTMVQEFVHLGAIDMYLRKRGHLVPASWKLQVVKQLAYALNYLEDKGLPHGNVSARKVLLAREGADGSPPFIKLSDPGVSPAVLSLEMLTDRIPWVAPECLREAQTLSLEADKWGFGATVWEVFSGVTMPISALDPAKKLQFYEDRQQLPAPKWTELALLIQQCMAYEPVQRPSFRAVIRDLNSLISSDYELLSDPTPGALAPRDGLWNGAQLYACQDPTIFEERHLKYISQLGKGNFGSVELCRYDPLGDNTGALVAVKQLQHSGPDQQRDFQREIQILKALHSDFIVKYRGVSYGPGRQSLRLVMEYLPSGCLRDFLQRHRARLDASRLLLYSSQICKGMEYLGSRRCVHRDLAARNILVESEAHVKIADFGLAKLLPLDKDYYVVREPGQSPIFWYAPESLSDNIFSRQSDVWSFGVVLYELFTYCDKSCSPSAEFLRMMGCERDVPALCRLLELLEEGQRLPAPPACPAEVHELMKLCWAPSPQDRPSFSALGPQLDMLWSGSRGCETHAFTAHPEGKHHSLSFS

[17] = target: T2, Tyrosine-protein kinase JAK3 (Homo sapiens); conditions: at 1 µM
[18] = target: Vascular endothelial growth factor receptor 2 (Homo sapiens) (UniProt P35968); conditions: at 0.1 µM
Sequence of Vascular endothelial growth factor receptor 2 (Homo sapiens) (P35968 whole entry): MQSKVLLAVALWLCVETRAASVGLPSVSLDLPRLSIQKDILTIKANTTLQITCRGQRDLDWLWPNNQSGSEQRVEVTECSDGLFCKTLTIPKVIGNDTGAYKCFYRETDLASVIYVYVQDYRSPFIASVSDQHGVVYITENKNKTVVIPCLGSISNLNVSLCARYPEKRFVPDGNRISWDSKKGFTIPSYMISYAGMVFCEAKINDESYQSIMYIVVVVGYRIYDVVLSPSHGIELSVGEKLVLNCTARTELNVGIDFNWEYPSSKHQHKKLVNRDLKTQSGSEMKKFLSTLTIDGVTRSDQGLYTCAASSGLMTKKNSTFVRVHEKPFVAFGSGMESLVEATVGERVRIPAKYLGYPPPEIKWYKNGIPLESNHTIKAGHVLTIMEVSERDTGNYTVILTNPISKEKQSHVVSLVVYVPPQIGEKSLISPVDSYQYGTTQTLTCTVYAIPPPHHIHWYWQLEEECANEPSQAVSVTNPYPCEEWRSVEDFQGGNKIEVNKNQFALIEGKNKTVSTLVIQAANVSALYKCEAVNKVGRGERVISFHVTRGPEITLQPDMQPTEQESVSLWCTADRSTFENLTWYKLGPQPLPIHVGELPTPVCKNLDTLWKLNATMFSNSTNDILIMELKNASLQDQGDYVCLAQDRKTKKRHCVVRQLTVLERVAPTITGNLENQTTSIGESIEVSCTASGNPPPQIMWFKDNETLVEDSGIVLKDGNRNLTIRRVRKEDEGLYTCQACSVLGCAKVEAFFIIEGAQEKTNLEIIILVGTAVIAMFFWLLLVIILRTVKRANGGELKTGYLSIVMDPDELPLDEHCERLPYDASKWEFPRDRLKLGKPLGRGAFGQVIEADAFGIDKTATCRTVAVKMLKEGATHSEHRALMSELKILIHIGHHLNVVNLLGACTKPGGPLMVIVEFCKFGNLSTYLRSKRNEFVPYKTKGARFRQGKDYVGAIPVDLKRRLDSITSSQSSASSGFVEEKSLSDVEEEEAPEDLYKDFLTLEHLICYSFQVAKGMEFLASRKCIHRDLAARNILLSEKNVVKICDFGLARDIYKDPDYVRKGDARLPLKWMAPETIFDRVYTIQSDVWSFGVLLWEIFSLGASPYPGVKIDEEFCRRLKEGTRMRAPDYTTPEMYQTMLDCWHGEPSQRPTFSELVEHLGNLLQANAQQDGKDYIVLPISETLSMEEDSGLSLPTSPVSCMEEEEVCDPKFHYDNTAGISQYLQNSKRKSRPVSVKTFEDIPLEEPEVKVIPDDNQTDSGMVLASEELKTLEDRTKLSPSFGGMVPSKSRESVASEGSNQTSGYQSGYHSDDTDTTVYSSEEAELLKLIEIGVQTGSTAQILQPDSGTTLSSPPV

[19] = target: Vascular endothelial growth factor receptor 2 (Homo sapiens) (UniProt P35968); conditions: at 1 µM
[20] = target: Mast/stem cell growth factor receptor Kit (Homo sapiens) (UniProt P10721); conditions: at 0.1 µM;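 note: values are mean inhibition of KIT, from the GSK PKIS dataset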

Sequence of Tyrosine-protein kinase Fyn (Homo sapiens) (P06241 2-537 limits assumed): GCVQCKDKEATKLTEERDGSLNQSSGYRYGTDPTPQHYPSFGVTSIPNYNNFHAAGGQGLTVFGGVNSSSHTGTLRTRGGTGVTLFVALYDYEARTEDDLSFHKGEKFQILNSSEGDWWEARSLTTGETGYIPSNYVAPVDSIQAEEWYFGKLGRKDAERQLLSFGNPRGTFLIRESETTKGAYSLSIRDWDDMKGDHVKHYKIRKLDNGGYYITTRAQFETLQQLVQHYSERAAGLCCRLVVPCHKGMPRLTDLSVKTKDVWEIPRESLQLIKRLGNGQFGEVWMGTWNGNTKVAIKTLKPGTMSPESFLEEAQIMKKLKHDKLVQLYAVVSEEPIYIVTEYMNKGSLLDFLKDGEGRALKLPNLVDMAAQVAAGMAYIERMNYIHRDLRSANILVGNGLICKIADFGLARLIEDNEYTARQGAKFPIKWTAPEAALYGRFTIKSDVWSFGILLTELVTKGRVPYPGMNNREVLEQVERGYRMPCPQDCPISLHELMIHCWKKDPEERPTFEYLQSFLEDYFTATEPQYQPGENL
Sequence of Tyrosine-protein kinase HCK (Homo sapiens) (P08631 2-526 limits assumed): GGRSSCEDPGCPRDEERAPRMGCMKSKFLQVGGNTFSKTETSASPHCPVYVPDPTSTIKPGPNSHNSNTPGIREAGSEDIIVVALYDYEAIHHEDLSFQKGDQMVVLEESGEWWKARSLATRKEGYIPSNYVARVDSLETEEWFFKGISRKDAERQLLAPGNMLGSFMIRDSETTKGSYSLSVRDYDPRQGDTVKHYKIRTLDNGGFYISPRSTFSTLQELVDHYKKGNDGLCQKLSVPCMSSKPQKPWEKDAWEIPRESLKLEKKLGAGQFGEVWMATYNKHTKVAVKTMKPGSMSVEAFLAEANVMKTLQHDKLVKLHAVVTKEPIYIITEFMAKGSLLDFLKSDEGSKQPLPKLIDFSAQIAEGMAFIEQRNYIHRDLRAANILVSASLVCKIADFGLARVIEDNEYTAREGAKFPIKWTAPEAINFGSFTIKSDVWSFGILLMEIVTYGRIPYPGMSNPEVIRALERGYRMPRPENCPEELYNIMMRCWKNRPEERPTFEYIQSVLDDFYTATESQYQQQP

CS(=O)(=O)Nc1ccc(N/C=C2\C(=O)Nc3ccccc32)cc1
inhibition [1]: 4.85%
inhibition [2]: -0.18%
inhibition [3]: 14.1%
inhibition [4]: -1.54%
inhibition [5]: 5.77%
inhibition [6]: -0.48%
inhibition [7]: 8.57%
inhibition [8]: -3.26%
inhibition [9]: -1.01%
inhibition [10]: -0.24%
inhibition [11]: 3.61%
inhibition [12]: 0.26%
inhibition [13]: 5.33%
inhibition [14]: -0.93%
inhibition [15]: 1.03%
inhibition [16]: 0.43%
inhibition [17]: 8.16%
inhibition [18]: 6.66%
inhibition [19]: 46.7%
inhibition [20]: 17.6%

Cc1nn(C)c2cc(N(C)c3ccnc(Nc4cccc(S(N)(=O)=O)c4)n3)ccc12
inhibition [1]: 28.7%
inhibition [2]: 12.8%
inhibition [3]: 50.2%
inhibition [4]: 1.89%
inhibition [5]: 7.04%
inhibition [6]: 8.17%
inhibition [7]: 3.38%
inhibition [8]: 0.14%
inhibition [9]: 0.9%
inhibition [10]: 1.53%
inhibition [11]: 8.33%
inhibition [12]: 12.3%
inhibition [13]: 54.9%
inhibition [14]: 7.43%
inhibition [15]: 59.5%
inhibition [16]: -0.24%
inhibition [17]: 27.3%
inhibition [18]: 45.4%
inhibition [19]: 68.5%
inhibition [20]: 47%

COc1cc2ncn(-c3cc(OCc4ccccc4Cl)c(C(N)=O)s3)c2cc1OC
inhibition [1]: 23.5%
inhibition [2]: 4.09%
inhibition [3]: 27.1%
inhibition [4]: 2.22%
inhibition [5]: 2.52%
inhibition [6]: 4.5%
inhibition [7]: 7.12%
inhibition [8]: -1.76%
inhibition [9]: 0.06%
inhibition [10]: 0.4%
inhibition [11]: 3.19%
inhibition [12]: 0.17%
inhibition [13]: 5.86%
inhibition [14]: 0.18%
inhibition [15]: 0.34%
inhibition [16]: 0.35%
inhibition [17]: 4.86%
inhibition [18]: 12.2%
inhibition [19]: 53.9%
inhibition [20]: 0.54%

CC(C)=Cc1cccc2c1/C(=N/Nc1ccc(S(N)(=O)=O)cc1)C(=O)N2
inhibition [1]: 27.3%
inhibition [2]: 2.33%
inhibition [3]: 21.4%
inhibition [4]: 2.45%
inhibition [5]: 8.58%
inhibition [6]: 1.28%
inhibition [7]: 13.6%
inhibition [8]: 1.95%
inhibition [9]: 2.95%
inhibition [10]: 0.64%
inhibition [11]: 4.66%
inhibition [12]: 2.53%
inhibition [13]: 17.6%
inhibition [14]: 2.18%
inhibition [15]: 34.2%
inhibition [16]: 5.65%
inhibition [17]: 54.4%
inhibition [18]: 8.9%
inhibition [19]: 48.5%
inhibition [20]: 14.1%

COc1ccc(-c2ccncc2)cc1C(N)=O
inhibition [1]: 3.66%
inhibition [2]: 6.67%
inhibition [3]: 9.92%
inhibition [4]: 3.69%
inhibition [5]: 4.13%
inhibition [6]: 9.09%
inhibition [7]: 6.94%
inhibition [8]: 2.71%
inhibition [9]: 2.24%
inhibition [10]: 1.95%
inhibition [11]: 2.32%
inhibition [12]: 0.28%
inhibition [13]: 3.27%
inhibition [14]: 2.44%
inhibition [15]: 3.4%
inhibition [16]: -2%
inhibition [17]: 0.37%
inhibition [18]: 2.67%
inhibition [19]: 13%
inhibition [20]: 3.75%

Cc1ccc(NC(=O)c2ccnc(N3CCCC3)c2)cc1-c1ccc(C(=O)NCC2CC2)cc1
inhibition [1]: -1.49%
inhibition [2]: 4.55%
inhibition [3]: 10.7%
inhibition [4]: -4.41%
inhibition [5]: -3.36%
inhibition [6]: 6.4%
inhibition [7]: 11.3%
inhibition [8]: 2.43%
inhibition [9]: 2.2%
inhibition [10]: -1.68%
inhibition [11]: -1.06%
inhibition [12]: 4.61%
inhibition [13]: 5.32%
inhibition [14]: 1.37%
inhibition [15]: 2.33%
inhibition [16]: -2.85%
inhibition [17]: 2.32%
inhibition [18]: 9.55%
inhibition [19]: 10.2%
inhibition [20]: 5.54%

CS(=O)(=O)CCNCc1nc(-c2ccc3ncnc(Nc4ccc(F)c(Cl)c4)c3c2)cs1
inhibition [1]: 3.55%
inhibition [2]: 4.76%
inhibition [3]: 13.4%
inhibition [4]: 3.27%
inhibition [5]: 3.4%
inhibition [6]: -0.96%
inhibition [7]: -3.83%
inhibition [8]: 2.7%
inhibition [9]: 1.63%
inhibition [10]: 1.06%
inhibition [11]: 0.89%
inhibition [12]: 2.86%
inhibition [13]: 4.25%
inhibition [14]: 0.34%
inhibition [15]: 4.99%
inhibition [16]: -0.02%
inhibition [17]: 3.43%
inhibition [18]: 9.85%
inhibition [19]: 18.5%
inhibition [20]: 3.87%

O=C1NC(=O)C(N2CCc3ccccc32)=C1c1ccc(Cl)cc1
inhibition [1]: 4.67%
inhibition [2]: 8.78%
inhibition [3]: 12.7%
inhibition [4]: 2.02%
inhibition [5]: 2.75%
inhibition [6]: 6.09%
inhibition [7]: 5.24%
inhibition [8]: 2.18%
inhibition [9]: 2.1%
inhibition [10]: 1.5%
inhibition [11]: 2.44%
inhibition [12]: 1.13%
inhibition [13]: 0.25%
inhibition [14]: 1.54%
inhibition [15]: 2.81%
inhibition [16]: -1.28%
inhibition [17]: 1.36%
inhibition [18]: 12.4%
inhibition [19]: 14.6%
inhibition [20]: 6.61%

NC(=O)c1cccc(Nc2nccc(Nc3cccc4[nH]ncc34)n2)c1
inhibition [1]: 96.1%
inhibition [2]: 64%
inhibition [3]: 84.6%
inhibition [4]: -0.89%
inhibition [5]: 15.5%
inhibition [6]: -2.6%
inhibition [7]: 16.8%
inhibition [8]: -0.86%
inhibition [9]: 0.93%
inhibition [10]: -0.33%
inhibition [11]: 1.1%
inhibition [13]: 19.6%
inhibition [14]: 6.75%
inhibition [15]: 57%
inhibition [16]: 0.54%
inhibition [17]: 25.2%
inhibition [18]: 16.1%
inhibition [19]: 63.1%
inhibition [20]: 48.5%

CCn1c(-c2nonc2N)nc2ccncc21
inhibition [1]: -0.65%
inhibition [2]: 3.79%
inhibition [3]: 3.12%
inhibition [4]: -0.2%
inhibition [5]: 1.25%
inhibition [6]: 3.48%
inhibition [7]: 5.38%
inhibition [8]: -0.17%
inhibition [9]: -0.42%
inhibition [10]: 0.26%
inhibition [11]: 0.76%
inhibition [12]: 1.34%
inhibition [13]: 6.51%
inhibition [14]: 0.33%
inhibition [15]: 0.91%
inhibition [16]: -1.14%
inhibition [17]: 2.73%
inhibition [18]: 1.87%
inhibition [19]: 2.46%
inhibition [20]: -0.66%

COC(=O)Nc1nc2cc(Oc3ccc(NC(=O)Nc4cccc(C(=O)O)c4)cc3)ccc2[nH]1
inhibition [1]: 0.19%
inhibition [2]: 0.97%
inhibition [3]: 3.15%
inhibition [4]: -3.37%
inhibition [5]: -7.4%
inhibition [6]: 2.72%
inhibition [7]: 0.58%
inhibition [8]: 1.16%
inhibition [9]: 2.82%
inhibition [10]: -2.99%
inhibition [11]: -2.68%
inhibition [12]: 2.43%
inhibition [13]: 2.01%
inhibition [14]: -0.28%
inhibition [15]: 4.54%
inhibition [16]: -3.56%
inhibition [17]: 0.66%
inhibition [20]: 2.05%

CC1=C(C(=O)Nc2ccc3[nH]ncc3c2)C(c2ccc(F)cc2)NC(=O)N1 (configuration not stated)
inhibition [1]: 4.69%
inhibition [2]: 3.04%
inhibition [3]: 2.81%
inhibition [4]: 9.13%
inhibition [5]: 8.59%
inhibition [6]: 4.97%
inhibition [7]: 4.22%
inhibition [8]: 0.88%
inhibition [9]: 0.72%
inhibition [10]: 0.65%
inhibition [11]: 1.33%
inhibition [12]: 14.4%
inhibition [13]: 70.3%
inhibition [14]: 2.59%
inhibition [15]: 35.1%
inhibition [16]: 1.07%
inhibition [17]: 30.8%
inhibition [18]: 4.24%
inhibition [19]: 12.3%
inhibition [20]: 5.14%

CC1=C(C(=O)Nc2ccc3[nH]ncc3c2)C(c2ccc(Cl)c(Cl)c2)CC(=O)N1 (configuration not stated)
inhibition [1]: 2.37%
inhibition [2]: 6.21%
inhibition [3]: 7.31%
inhibition [4]: -0.16%
inhibition [5]: 1.11%
inhibition [6]: 1.45%
inhibition [7]: 1.96%
inhibition [8]: 0.58%
inhibition [9]: 1.03%
inhibition [10]: 1.18%
inhibition [11]: 0.67%
inhibition [12]: 5.41%
inhibition [13]: 36.6%
inhibition [14]: 1.94%
inhibition [15]: 23.5%
inhibition [16]: 0.78%
inhibition [17]: 18%
inhibition [18]: 3.14%
inhibition [19]: 5.12%
inhibition [20]: 3.22%
